The values that follow come from PubChem BioAssay.

In assay [1] the target is Albumin (Bos taurus) (UniProt P02769). Kind of assay: compounds binding labelled BSA control protein – biochemical, small-molecule microarray, Alexa647 label, 635/667 nm fluorescence, artefact control for SMM control protein annotation, profiling panel (AID 1118).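 Also: score merges 667 nm emission intensity and signal-to-noise per printed compound spot.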 The note with it: BSA-A647 binding, fluorescence 635 nm, higher = more signal.
Sequence of Albumin (Bos taurus) (P02769 whole entry, looked up): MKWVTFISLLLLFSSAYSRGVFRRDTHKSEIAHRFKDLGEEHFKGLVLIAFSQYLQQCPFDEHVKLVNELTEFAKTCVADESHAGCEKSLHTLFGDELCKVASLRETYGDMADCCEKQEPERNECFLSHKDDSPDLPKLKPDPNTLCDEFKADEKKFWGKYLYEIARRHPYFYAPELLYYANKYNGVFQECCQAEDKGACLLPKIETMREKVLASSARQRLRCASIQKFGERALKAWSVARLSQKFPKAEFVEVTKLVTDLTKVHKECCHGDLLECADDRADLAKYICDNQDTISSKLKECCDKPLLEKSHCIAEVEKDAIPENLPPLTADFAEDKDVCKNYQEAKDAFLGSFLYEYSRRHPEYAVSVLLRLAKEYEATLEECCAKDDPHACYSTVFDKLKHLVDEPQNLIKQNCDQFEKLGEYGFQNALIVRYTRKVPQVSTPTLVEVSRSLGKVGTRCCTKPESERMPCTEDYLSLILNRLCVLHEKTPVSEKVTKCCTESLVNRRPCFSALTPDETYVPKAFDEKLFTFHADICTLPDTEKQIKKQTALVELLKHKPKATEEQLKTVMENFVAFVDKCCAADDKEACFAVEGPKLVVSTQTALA
Assay [2] is described as follows: probe aXIP binding to arrayed compounds – biochemical, NeuroSMM set, 635/667 nm fluorescence, primary screen (AID 1119).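 Also: probe is the protein aXip251-270 applied at 1 µg/mL to compound-printed slides; binding of probe to printed compounds measured as 667 nm fluorescence plus signal to noise.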 The note with it: small-molecule microarray, higher = more signal, called active from +8 up or from −8 down.
The nature of assay [3]: probe aNOTCH3 binding on compound microarray – biochemical, small-molecule microarray, 635/667 nm fluorescence, primary screen (AID 1120).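 Also: probe is a biotin-tagged antibody raised against NOTCH3 rather than NOTCH3 protein; score merges spot fluorescence near 667 nm with spot signal to noise.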 The conditions noted are these: higher = more signal.
Assay [4] is described as follows: probe aNOTCH2 binding on compound microarray – biochemical, small-molecule microarray, 635/667 nm fluorescence, primary screen (AID 1121).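 Also: score merges feature fluorescence read at 667 nm with its signal to noise.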 The conditions noted are these: higher = more signal.
The target of assay [5] is Carbonic anhydrase 2 (Homo sapiens) (UniProt P00918). Kind of assay: compounds binding carbonic anhydrase 2 – biochemical, small-molecule microarray, Alexa647-labelled CAII, profiling panel (AID 1122). The note with it: CAII-A647 binding fluorescence, higher = more signal.
Assay [6] can be described thus: COS7 lysate on small-molecule microarray, probe aHis, 635 nm (AID 1123).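 Also: z-score combines 667nm fluorescence intensity with signal-to-noise per printed compound spot.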 The note with it: COS7 cell lysate, fluorescence, higher = more signal.
Assay [7] is described as follows: probe aLAP1 signal on lysate-treated microarray – cell lysate, small-molecule microarray, COS7 lysate, primary screen (AID 1124).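 Also: lysate comes from COS7 cells expressing LAP1 and is applied at 0.3 µg/mL; score merges spot fluorescence near 667 nm with signal-to-noise over triplicate slides.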 The conditions noted are these: probe aLAP1, fluorescence, higher = more signal.
Assay [8] relates to Sam68 (KHDRBS1). Kind of assay: compounds binding KHDRBS1 protein – biochemical, small-molecule microarray, 635 nm fluorescence, primary screen (AID 1125).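 Also: score merges 667 nm channel intensity with signal to noise over triplicate slides.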 The conditions noted are these: higher = more signal.
In assay [9] the test system is Chordin-like protein 2 (CHRDL2). Nature of the assay: compounds binding chordin-like 2 – biochemical, small-molecule microarray, 635 nm fluorescence, primary screen (AID 1126).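 Also: printed compound slides probed with Chrdl2 protein at 4 µg/mL for 1 h at 4 C; score merges 667 nm emission intensity with signal to noise over three replicate slides.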 The note with it: fluorescence 635 nm, higher = more signal.
For assay [10], the target named is Concanavalin-A (Canavalia ensiformis) (UniProt P02866). Kind of assay: compounds binding concanavalin A lectin – biochemical, small-molecule microarray, Alexa647 label, 635 nm, artefact control for SMM control protein annotation, primary screen (AID 1127).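 Also: z combines 667 nm emission intensity with signal-to-noise across three replicate slides.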 The conditions noted are these: ConA-A647 binding fluorescence, higher = more signal.
Sequence of Concanavalin-A (Canavalia ensiformis) (P02866 whole entry, looked up): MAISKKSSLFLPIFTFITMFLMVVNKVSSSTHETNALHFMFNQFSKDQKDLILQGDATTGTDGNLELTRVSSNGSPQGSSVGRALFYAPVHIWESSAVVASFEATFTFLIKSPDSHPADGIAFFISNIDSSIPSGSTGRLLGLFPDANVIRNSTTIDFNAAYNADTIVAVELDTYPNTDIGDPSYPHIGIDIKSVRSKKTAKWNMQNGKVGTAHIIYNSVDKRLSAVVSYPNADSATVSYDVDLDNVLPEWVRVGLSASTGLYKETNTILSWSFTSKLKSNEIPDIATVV
A short description of assay [11]: compounds binding Alexa647 anti-His antibody – biochemical, small-molecule microarray, 635 nm fluorescence, artefact control for SMM control protein annotation, primary screen (AID 1128).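 Also: score merges feature fluorescence with signal-to-noise for each printed compound spot.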 The note with it: higher = more signal.
In assay [12] the test system is Human papillomavirus type 1a E7 protein (residues 1-88). Nature of the assay: HPV1a E7 small-molecule binders, primary screen, biochemical, small-molecule microarray, residues 1-88, 635 nm (AID 1129). The note with it: small-molecule microarray binding, fluorescence 635 nm; higher = more signal.
For assay [13], the target named is Focal adhesion kinase 1 (Homo sapiens) (UniProt Q05397). Kind of assay: PTK2 protein binding on printed compound slides – biochemical, small-molecule microarray, 635/667 nm fluorescence, BSA, DTT, primary screen (AID 1130).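 Also: composite of spot emission at 667 nm and signal to noise over triplicate slides.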 The note with it: 635 nm fluorescence, higher = more signal.
Sequence of Focal adhesion kinase 1 (Homo sapiens) (Q05397 whole entry, looked up): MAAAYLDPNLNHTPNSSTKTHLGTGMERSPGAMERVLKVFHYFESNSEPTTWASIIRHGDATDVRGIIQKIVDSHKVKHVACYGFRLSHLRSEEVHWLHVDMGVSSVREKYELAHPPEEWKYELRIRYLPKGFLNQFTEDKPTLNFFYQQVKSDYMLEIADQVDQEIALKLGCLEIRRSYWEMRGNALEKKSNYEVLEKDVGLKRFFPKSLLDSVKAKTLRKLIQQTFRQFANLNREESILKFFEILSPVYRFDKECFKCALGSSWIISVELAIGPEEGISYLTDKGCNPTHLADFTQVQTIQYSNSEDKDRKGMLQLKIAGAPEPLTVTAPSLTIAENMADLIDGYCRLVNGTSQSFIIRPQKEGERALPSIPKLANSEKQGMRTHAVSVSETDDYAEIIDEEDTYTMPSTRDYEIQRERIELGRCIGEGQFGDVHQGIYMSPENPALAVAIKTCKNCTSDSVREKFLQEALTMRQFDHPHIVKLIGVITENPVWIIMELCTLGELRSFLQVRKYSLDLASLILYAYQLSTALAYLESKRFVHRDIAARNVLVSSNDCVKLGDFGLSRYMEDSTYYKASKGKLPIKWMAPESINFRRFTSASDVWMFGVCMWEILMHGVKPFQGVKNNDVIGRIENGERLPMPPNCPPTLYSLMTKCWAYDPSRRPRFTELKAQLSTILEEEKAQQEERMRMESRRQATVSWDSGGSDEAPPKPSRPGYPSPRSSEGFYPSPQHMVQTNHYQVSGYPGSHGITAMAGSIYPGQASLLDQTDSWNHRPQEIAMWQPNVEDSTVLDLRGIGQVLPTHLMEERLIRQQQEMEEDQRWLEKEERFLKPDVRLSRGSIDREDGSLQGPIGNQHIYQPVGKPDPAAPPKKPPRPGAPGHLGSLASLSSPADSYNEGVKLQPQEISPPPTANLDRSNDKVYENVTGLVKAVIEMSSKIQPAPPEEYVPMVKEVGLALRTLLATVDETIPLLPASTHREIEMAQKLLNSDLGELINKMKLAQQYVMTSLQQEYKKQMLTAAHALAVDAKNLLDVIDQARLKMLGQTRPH
For assay [14], the system named is Fibrinogen (Alexa647-labelled). Kind of assay: Alexa647-fibrinogen binding to printed small molecules – biochemical, small-molecule microarray, 635/667 nm fluorescence, artefact control for SMM control-protein annotation, profiling panel (AID 1131).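 Also: z-score merges 667 nm fluorescence with per-spot signal-to-noise over triplicate slides.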 The note with it: fibrinogen-A647 binding fluorescence, higher = more signal.
Assay [15] concerns the target Follistatin (Homo sapiens) (UniProt P19883). Nature of the assay: FST protein binding to printed compounds – biochemical, small-molecule microarray, 635/667 nm fluorescence, primary screen (AID 1132). The note with it: 635 nm fluorescence, higher = more signal.
Assay [16] deals with Fibroblast growth factor 2 (Homo sapiens) (UniProt P09038). Kind of assay: basic fibroblast growth factor binding to printed compounds – biochemical, small-molecule microarray, 635/667 nm fluorescence, primary screen (AID 1133). The note with it: FGF2, fluorescence 635/667, higher = more signal.
Sequence of Fibroblast growth factor 2 (Homo sapiens) (P09038 whole entry, looked up): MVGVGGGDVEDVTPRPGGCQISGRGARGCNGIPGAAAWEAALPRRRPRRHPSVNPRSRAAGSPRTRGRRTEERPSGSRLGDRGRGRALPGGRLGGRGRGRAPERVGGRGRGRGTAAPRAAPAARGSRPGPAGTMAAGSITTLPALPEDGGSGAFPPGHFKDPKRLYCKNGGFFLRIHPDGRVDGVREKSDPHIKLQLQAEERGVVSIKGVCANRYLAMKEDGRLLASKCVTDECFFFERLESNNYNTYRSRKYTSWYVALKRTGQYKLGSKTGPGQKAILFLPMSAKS
Assay [17] is described as follows: JC-1 mitochondrial potential readout, lung cancer cells – cell-based, A549, JC-1 fluorescence, basal, 24 h, 100 nL, profiling panel (AID 1138).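 Also: A549 lung adenocarcinoma cells under basal conditions with no added stimulus; test concentration not given here.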 The note with it: higher = more signal.
For assay [18], the system named is Lefty1. Nature of the assay: Lefty1 protein binding to printed compounds – biochemical, small-molecule microarray, 635/667 nm fluorescence, primary screen (AID 1139). The conditions noted are these: fluorescence 635/667, higher = more signal.
Assay [19] deals with wheat germ agglutinin (Triticum aestivum), Alexa647-labelled. Nature of the assay: Alexa647-WGA lectin binding to printed small molecules – biochemical, small-molecule microarray, 635/667 nm fluorescence, artefact control for SMM control-protein annotation, profiling panel (AID 1140).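 Also: score merges 667 nm feature emission with signal to noise over triplicate slides.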 The note with it: WGA-A647 binding, 635 nm fluorescence, higher = more signal.
The target in assay [20] is Luciferin 4-monooxygenase (Photinus pyralis) (UniProt P08659). Nature of the assay: inhibition of purified Photinus pyralis luciferase – biochemical, luminescence, purified enzyme, 2006 set, primary screen (AID 1141).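 Also: cell-free assay with purified firefly luciferase at 100 ng per well in PBS; test concentration not given here.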 The conditions noted are these: purified firefly luciferase, SteadyGlo luminescence, 30 min; higher = more signal, called active from +8 up or from −8 down.
Sequence of Luciferin 4-monooxygenase (Photinus pyralis) (P08659 whole entry, looked up): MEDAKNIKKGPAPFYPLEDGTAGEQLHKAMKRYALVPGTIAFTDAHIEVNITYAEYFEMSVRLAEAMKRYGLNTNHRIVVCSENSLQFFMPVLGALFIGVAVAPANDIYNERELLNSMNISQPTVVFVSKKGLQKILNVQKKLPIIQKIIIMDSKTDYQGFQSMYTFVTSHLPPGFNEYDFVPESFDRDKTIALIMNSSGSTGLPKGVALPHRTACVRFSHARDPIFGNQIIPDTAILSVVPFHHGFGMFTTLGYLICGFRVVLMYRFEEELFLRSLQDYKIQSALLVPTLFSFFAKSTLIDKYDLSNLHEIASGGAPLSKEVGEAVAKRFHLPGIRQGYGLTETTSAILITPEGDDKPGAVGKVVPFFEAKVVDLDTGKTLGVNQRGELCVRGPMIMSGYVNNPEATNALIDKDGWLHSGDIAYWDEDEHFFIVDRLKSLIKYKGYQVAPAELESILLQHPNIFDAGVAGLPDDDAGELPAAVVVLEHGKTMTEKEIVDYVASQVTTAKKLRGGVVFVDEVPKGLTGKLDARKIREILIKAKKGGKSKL

Activity calls are given as the source filed them.

Sequence of Follistatin (Homo sapiens) (P19883 whole entry, looked up): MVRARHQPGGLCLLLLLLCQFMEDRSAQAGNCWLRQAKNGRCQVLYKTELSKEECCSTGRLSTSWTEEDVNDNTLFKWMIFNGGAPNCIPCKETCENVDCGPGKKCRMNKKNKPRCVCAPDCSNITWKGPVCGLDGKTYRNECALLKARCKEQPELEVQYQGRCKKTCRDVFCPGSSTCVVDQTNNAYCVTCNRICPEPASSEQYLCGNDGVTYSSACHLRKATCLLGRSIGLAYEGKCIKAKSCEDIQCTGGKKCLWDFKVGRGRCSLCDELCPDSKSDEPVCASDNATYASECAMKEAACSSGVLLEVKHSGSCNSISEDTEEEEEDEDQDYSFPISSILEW

For `COCCOC(=O)N1C(=O)[C@@]2(c3cc(C#CCC(C(=O)OC)C(=O)OC)ccc31)[C@H](c1ccc(O)cc1)N1[C@H](c3ccccc3)[C@H](c3ccccc3)OC(=O)[C@H]1[C@@H]2C(=O)N1CCc2cc(OC)c(OC)cc2C1`, the composite z-score is -0.0894 in assay [1]; 0.147 in assay [3]; -0.0166 in assay [4]; 0.378 in assay [5]; 1.12 in assay [6]; 0.761 in assay [7]. The composite z-score stood at 1.29 in assay [8]; 0.242 in assay [9]; 0.903 in assay [10]; 2.46 in assay [11]; 1.2 in assay [12]; 0.362 in assay [13]. For the same molecule, the composite z-score in [14] amounted to 0.741; in assay [15], 1.27; in [16] it was 1.26; in assay [18], 0.633; in assay [19], 0.801. In addition, the composite Z-score in [2] is -0.262 (inactive). Moreover, the z-score in assay [17] was 0.627; in assay [20] it was -1.05 (inactive).
Consider `COc1c(C)cc(-c2nc(-c3ccccc3)c3c(c2C)CO[Si]3(C(C)C)C(C)C)cc1C`, for which the composite z-score in [1] was -0.116; in [3], 0.178; in assay [4], -0.0048; in assay [5] it was -0.0127; in assay [6], 0.275; in assay [7], -0.314. For the same molecule, the composite z-score is 0.214 in assay [8]; 0.264 in assay [9]; -0.53 in assay [10]; -0.0017 in assay [11]; 0.223 in assay [12]; 0.0945 in assay [13]. Also, the composite z-score in assay [14] is 0.42; in assay [15], 0.62; in [16] it was 0.376; in assay [18], 0.53; in assay [19] it was -0.0784. Besides, the composite Z-score in [2] is 0.257 (inactive). For the same molecule, the z-score in assay [17] is 0.87; in assay [20], 0.722 (inactive).
With `CCOC(=O)C[C@H]1[C@H](OC(=O)Cc2ccc3c(c2)OCO3)[C@@H](NC(=O)CC(C)C)c2cc(OCCCO)ccc2N1C(=O)c1ccc2ccccc2n1`, the composite z-score in assay [1] is 0.808; in assay [3], 0.121; in assay [4], -0.162; in [5] it was -0.107; in assay [6], 0.26; in assay [7], -0.0904. The composite z-score was determined as 0.797 in assay [8]; 0.386 in assay [9]; 0.369 in [10]; 0.212 in assay [11]; 0.832 in [12]; 0.325 in [13]. For the same molecule, the composite z-score in assay [14] was found to be 0.973; in [15], 1.32; in assay [16], 1.28; in assay [18], 0.424; in assay [19], 0.249. In addition, the composite Z-score in assay [2] is 0.0066 (inactive). In addition, the z-score was -0.944 in assay [17] and 0.739 (inactive) in [20].
`COc1ccc(CCNC(=O)[C@@H]2c3ccccc3C(=O)N(C(C)C)[C@H]2c2ccc(CO)cc2)cc1`: the composite z-score in [1] was -1.09; in assay [3], -0.209; in [4], -0.132; in assay [5], 0.722; in [6] it was 1.42; in assay [7], -0.362. The composite z-score was -0.139 in assay [8]; -1.87 in assay [9]; -0.574 in assay [10]; -1.32 in assay [11]; -0.878 in assay [12]; -0.736 in [13]. Besides, the composite z-score in [14] was -1.3; in [15] it was -1.27; in assay [16], -0.934; in assay [18], -2.21; in [19], -1.74. For the same molecule, the composite Z-score in [2] is 1.13 (inactive). The z-score in assay [17] was 2.71; in assay [20] it was -0.897 (inactive).
For the molecule `Cc1ccc(S[C@]2(C(=O)NC(C)C)CC(=O)N(Cc3ccccc3)[C@@H]2c2ccc(CO)cc2I)cc1`, the composite z-score in assay [1] is -0.437; in assay [3], -0.229; in assay [4] it was -0.227; in assay [5], 0.784; in assay [6] it was 1.79; in [7], 0.532. The composite z-score was 0.636 in assay [8]; -2.55 in [9]; -0.639 in assay [10]; -1.01 in assay [11]; -0.781 in assay [12]; -0.0673 in [13]. Further, the composite z-score was -0.771 in assay [14]; -1.35 in assay [15]; -0.409 in assay [16]; -1.64 in assay [18]; -1.09 in assay [19]. Besides, in assay [2], the composite Z-score is -0.0142 (inactive). Moreover, the z-score in assay [17] is 1.32; in assay [20] it was -0.629 (inactive).
